Shown are actives, neighbours in structure and some others; about 28% of the full set was active somewhere.
CYP2C9 inh = human CYP2C9 inhibition. P11712. CYP2C9 Supersomes, luciferin-H conversion, luminescence. inhibition, % at 5 µM. hit rate 20% among 96,000. AID 777;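 active = blocking of liver enzyme CYP2C9 beyond about 50% at 5 µM, limit read from the data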
Mac1 fbg enh = CD11b/CD18-fibrinogen binding enhancement; P05107+P11215; K562 CD11b/CD18 adhesion to fibrinogen, ATPlite luminescence; activation, % at 10 µM; hit rate 0.07% among 93,000;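 active = 10 µM primary screen giving 50% or more activity, confirmed by 40% or more on retest at that dose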
Target sequence (P05107 whole entry, looked up, other chains not shown): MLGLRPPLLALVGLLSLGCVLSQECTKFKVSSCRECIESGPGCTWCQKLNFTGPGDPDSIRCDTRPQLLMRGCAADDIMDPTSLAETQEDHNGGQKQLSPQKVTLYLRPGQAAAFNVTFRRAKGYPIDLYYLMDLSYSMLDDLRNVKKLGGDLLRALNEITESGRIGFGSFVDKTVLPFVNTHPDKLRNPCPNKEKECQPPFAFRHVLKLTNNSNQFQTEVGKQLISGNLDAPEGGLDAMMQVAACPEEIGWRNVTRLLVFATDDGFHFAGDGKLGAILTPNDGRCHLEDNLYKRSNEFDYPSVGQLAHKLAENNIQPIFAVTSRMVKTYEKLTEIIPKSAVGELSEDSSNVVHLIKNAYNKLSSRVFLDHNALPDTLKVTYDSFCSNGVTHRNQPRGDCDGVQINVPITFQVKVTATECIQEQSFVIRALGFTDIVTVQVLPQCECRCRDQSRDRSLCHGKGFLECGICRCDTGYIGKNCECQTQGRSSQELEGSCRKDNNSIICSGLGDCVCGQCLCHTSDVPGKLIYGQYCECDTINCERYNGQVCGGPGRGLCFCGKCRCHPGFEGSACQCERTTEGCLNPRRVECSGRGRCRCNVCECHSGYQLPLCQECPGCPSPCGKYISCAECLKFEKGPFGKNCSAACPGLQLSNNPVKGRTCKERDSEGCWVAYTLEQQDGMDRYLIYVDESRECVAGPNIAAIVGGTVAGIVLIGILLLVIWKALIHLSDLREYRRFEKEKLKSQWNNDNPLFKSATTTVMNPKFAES
CYP2C19 inh = inhibitors of human CYP2C19; AID 778; inhibition, % at 5 µM; hit rate 21% among 96,000; CYP2C19 Supersomes, luciferin-H EGE luminescence, 30 min; P33261;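 active = CYP2C19 inhibition above a set limit at 5 µM in the primary screen, cut at about 50% in these data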
CYP2C19 activ = activators of human cytochrome P450 2C19; AID 1025; P33261; recombinant CYP2C19, luciferin-H EGE luminescence; hits give high values; 0 = fully inhibited enzyme, 1 = untreated enzyme; 96,000 tested, under 10 active; activation factor at 5 µM;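 active = activation factor of at least 2 at 5 µM in the primary screen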
CYP2C9 act = increases human cytochrome P450 2C9 activity. activation factor at 5 µM. P11712. recombinant CYP2C9, luciferin-H conversion, luminescence; hits give high values; factor 1 = untreated enzyme, 0 = blocked. hit rate 1.4% among 96,000;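 active = activation factor of 2 or more for CYP2C9 at a 5 µM dose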
CD11b adhes inh = CD11b/CD18-fibrinogen binding inhibition; P05107+P11215; K562 CD11b/CD18 adhesion to fibrinogen, ATPlite luminescence; Mn2+ added to activate the integrin; inhibition, % at 10 µM; hit rate 0.54% among 93,000; AID 1497;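 active = primary inhibition of 50% or more at 10 µM, then 40% or more on retest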
Of the large screens only hits and unclear results are named; the others gave an inactive call.

CC(NC(=O)Nn1cnnc1)(C(F)(F)F)C(F)(F)F	none
O=C(c1ccccc1)c1cnc(Nc2ccccc2Cl)s1	CYP2C19 inh 54 (no result: Mac1 fbg enh, CD11b adhes inh)
O=c1c2ccccc2c2c(O)nc(-c3ccccc3)n2n1Cc1ccccc1	CYP2C9 inh 53.9
Cc1ccc(C(C(=O)NCc2ccco2)N(C(=O)CNC(=O)c2cccs2)c2ccc(C)cc2)cc1 (stereo not given)	none (no result: Mac1 fbg enh, CD11b adhes inh)
CSc1ccccc1NC(=O)COc1ccccc1Cl	CYP2C9 inh 59, CYP2C19 inh 77 (no result: Mac1 fbg enh, CD11b adhes inh)
COc1ccccc1C1(CC(=O)N2CCCCC2)CCOC(C(C)C)C1 (stereo not given)	CYP2C19 inh 50
Cc1ccccc1-c1nnc(SCc2ccccc2F)o1	none
CC(C)(C)CC(=O)N1CCC(c2nc3c(nnn3Cc3c(F)cccc3Cl)c(=O)[nH]2)CC1	CYP2C9 inh 82.2, CYP2C19 inh 52.4
CCOc1ccc(NC(=O)CN(C)c2nnnn2-c2ccccc2)cc1OCC	CYP2C19 inh 72
CCn1c(SCc2nc3ccccc3[nH]2)nnc1-c1cccnc1	CYP2C19 inh 78
O=C(COc1ccc2c(c1)CCC2)N1CCc2ccccc21	none
Cc1ccc(S(=O)(=O)N(c2nc(N(C)C)nc(N(C)C)n2)n2cnnc2)cc1	CYP2C9 inh 54
CCn1c(=O)cc(SCC(=O)NCc2cccnc2)c2ccccc21	none (no result: Mac1 fbg enh, CD11b adhes inh)
Cn1nnnc1SCc1c(F)cccc1F	none
O=C1C(NS(=O)(=O)c2cccs2)=C(N2CCN(c3cccc(C(F)(F)F)c3)CC2)C(=O)c2ccccc21	CYP2C9 inh 52
C=CCn1c(-c2c[nH]c3ccccc23)n[nH]c1=S	none
Cn1ccnc1C(O)(c1nnc(-c2ccccc2)o1)C(F)(F)F (stereo not given)	none
COc1ccccc1-n1c(C)nc(=O)c(-c2ccccc2)c1C	CYP2C19 inh 78
COCCCNc1ccnc2c(Cl)cccc12	none
CC(C)N(CCc1ccncc1)C(=O)Nc1ccc(F)cc1	CYP2C9 inh 86.9, CYP2C19 inh 97.0
CCCCC(CC)CNC(=O)C1C2C=CC(C2)C1C(=O)O (stereo not given)	none
COc1cc(C2C3C(=O)N(Cc4ccccc4)C(=O)C3ON2c2ccccc2)cc(OC)c1OC (stereo not given)	CYP2C19 inh 56.9
CCC(=O)NCCn1ccc2ccccc21	none
CCC(C(=O)NCCC1=CCCCC1)c1ccccc1 (stereo not given)	none (no result: CYP2C9 inh, CYP2C19 inh, CYP2C19 activ, CYP2C9 act)
COc1cccc(C2C=C(c3ccc(Br)s3)Nc3ncnn32)c1OC (stereo not given)	CYP2C9 inh 83.3, CYP2C19 inh 98.1
CCC1(C)Cc2c(sc3nnn(CC(=O)Nc4ccccc4C)c(=O)c23)CO1 (stereo not given)	CYP2C19 inh 84
O=C(Nc1ncccc1O)c1cccc(S(=O)(=O)N2CCc3ccccc32)c1	CYP2C9 inh 75, CYP2C19 inh 72
COC(=O)C1=C(C)N(C)C(C)=C(C(=O)OC)C1c1ccncc1	CYP2C9 inh 79, CYP2C19 inh 78
CCc1cc(/C(Cc2ccc3ccccc3n2)=N\O)c(O)cc1O	CYP2C9 inh 73, CYP2C19 inh 90, CD11b adhes inh 60
CC(=O)N(C)c1ccc(NC(=S)Nc2ccccc2)cc1	none
COc1ccc(OC)c(-c2nc3c(C)n[nH]c(=O)c3[nH]2)c1	none
CCOC(=O)c1ccc(N2C(=O)c3n[nH]c(C)c3C2c2cccnc2)cc1 (stereo not given)	CYP2C9 inh 68
CC(=O)Nc1ccc(NC(=O)Oc2ccccc2)cc1	none
CCC(C)C(NC(=O)c1ccccc1NC(=O)c1ccc(OC)cc1)C(=O)NCc1ccco1 (stereo not given)	CYP2C9 inh 89, CYP2C19 inh 76
Clc1ccc(C2=CC(c3ccco3)n3ncnc3N2)cc1 (stereo not given)	none (no result: Mac1 fbg enh, CD11b adhes inh)
CCN(CC)S(=O)(=O)c1cccc(C(=O)N[C@H](C(=O)OCC(=O)NC(=O)NC)C(C)C)c1	none (no result: Mac1 fbg enh, CD11b adhes inh)
CCN(C(=O)CN1CCN(c2ccc(OC)cc2)CC1)c1c(N)n(Cc2ccccc2)c(=O)[nH]c1=O	none
COc1cccc(/C(C)=N/NC(=O)c2ccc(N(C)C)cc2)c1	none
COCCn1c(=O)[nH]c2cc(C(=O)NC(C)C)ccc2c1=O	none
CCCCn1nc(C(=O)N[C@@H](CCSC)c2nc3ccccc3[nH]2)c2ccccc2c1=O	CYP2C9 inh 90, CYP2C19 inh 62
Cc1ccc(-c2csc3nc(C)n(N)c(=O)c23)o1	none
O=C(NCC1CCCO1)c1cnn2c1NC(c1ccccc1)CC2C(F)(F)F (stereo not given)	none
C=CCn1c(CCNC(=O)c2cccs2)nnc1SCC(=O)Nc1cccc(Cl)c1C	none
COc1ccc2cc(C(N)=O)/c(=N/NC(=O)c3ccco3)oc2c1	none (no result: CYP2C9 inh, CYP2C19 inh, CYP2C19 activ, CYP2C9 act)
C=CCNC(=O)c1onc(CSc2ccc(C(C)C)cc2)c1C(=O)O	CYP2C9 inh 87 (no result: Mac1 fbg enh, CD11b adhes inh)
CCOC(=O)N1CCN(c2c(NCCCN3CCCCCC3)c(=O)c2=O)CC1	none
CCN(CCCNC(=O)CC(C(=O)N1CCc2ccccc21)n1ccnc1)c1ccccc1 (stereo not given)	CYP2C19 inh 94
CCN(CC)C(=O)COc1cccc2ccccc12	CYP2C19 inh 93, CYP2C9 act 3.7
CN(C)P(=NC(=O)COc1ccc(Cl)cc1Cl)(N(C)C)N(C)C	CYP2C19 inh 92
CSCC[C@H](NC(=O)OC(C)(C)C)c1nnc(SCC(=O)Nc2ccc(C)cc2C)o1	none
Cc1cccc(-n2c(CNC(=O)c3ccccc3)nnc2SCC(=O)Nc2nccs2)c1	none
CN(C)c1ccc(/C=C/c2cc[n+](C)cc2)cc1	none
c1coc(-c2nc3c([nH]2)CCc2nonc2-3)c1	none
COc1cccc(Nc2nc(-c3sc(N)nc3C)cs2)c1	CYP2C9 inh 74, CYP2C19 inh 59
CCCCN(Cc1ccccc1)S(=O)(=O)c1cc(Br)cc2c1N(C(C)=O)C(C)C2 (stereo not given)	CYP2C9 inh 95.0
Cc1ccc(C(NC(N)=O)c2ccccc2C)cc1 (stereo not given)	CYP2C19 inh 99
O=C(CCS(=O)(=O)c1ccc(Br)s1)NC1CCCC1	none
CCOC(=O)c1cnc2ccc(C)cc2c1Sc1ccccc1C(=O)OC	none
CN1CCN(C(=S)NCCc2ccccc2)CC1	CYP2C19 inh 64
CCOC(=O)c1c(C)c(C(=O)NC2CCCCCC2)c(C)n1C	none
Cc1ccc(S(=O)(=O)Nc2nc3ccc(S(C)(=O)=O)cc3s2)cc1	CYP2C9 inh 98
O=C1C2CCCN2C(c2ccccc2)N1c1nccs1 (stereo not given)	none
OC(COCC1COc2ccccc2O1)CN1CCN(c2ccccn2)CC1 (stereo not given)	none
C=CCN1C(=O)C(CC(=O)O)SC1=Nc1c(C)n(C)n(-c2ccccc2)c1=O (stereo not given)	none
Cc1nnsc1SC(C)C(=O)O (stereo not given)	none (no result: Mac1 fbg enh, CD11b adhes inh)
COc1cccc(NC(=O)C2CC(=O)N(C)C(=Nc3cccc(F)c3)S2)c1 (stereo not given)	none
O=C1CN(C(=O)CN2CCCC2)C(c2ccccc2)c2cc(Br)ccc2N1 (stereo not given)	none
O=C(NCC(=O)N(Cc1cccs1)C(C(=O)NC1CCCC1)c1ccncc1)c1ccco1 (stereo not given)	CYP2C9 inh 72, CYP2C19 inh 61
Cc1ccc(-n2c(CNc3ccc(F)cc3)nnc2SCC(N)=O)cc1	none
COc1ccccc1N1CCN(C(=O)C2C3C=CC4(CN(Cc5ccccc5Cl)C(=O)C24)O3)CC1 (stereo not given)	none
COc1ccc(CCNS(=O)(=O)c2ccc3c(c2)CCN3C(=O)C2CC2)cc1OC	CYP2C9 inh 66.4 (no result: Mac1 fbg enh, CD11b adhes inh)
O=C(NCc1cccs1)C1CCCN(S(=O)(=O)c2ccc3c(c2)OCO3)C1 (stereo not given)	CYP2C9 act 2.1

Assay outcomes as filed in PubChem.
